PubChem BioAssay (EPA / NIEHS)
“And” between values parts separate entries of the source, which are not always exact repeats. Equal entries are not always repeated. Where a structure was tested more than once in an assay, its records may differ in their call. The source made the active and inactive calls. How the source made its calls: active means hit-call score of the fitted dose curve at least 0.9, where 1 is the maximum; inactive means score below 0.9.

How the values were obtained:
[1] = BSK_CASM3C_SRB: Viability Assessment in the BioMAP Diversity Plus: CASM3C Assay (AID 2283050); details: primary human coronary artery smooth muscle cells;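 further: cells exposed to compound for 24 h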
[2] = read-out: Thrombomodulin, THBD (gene 7056); assay: BSK_CASM3C_Thrombomodulin: BioMAP Diversity Plus: CASM3C Assay for Thrombomodulin Biomarker Activity (AID 2283051); details: primary human coronary artery smooth muscle cells; actives raise or lower the signal;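 further: thrombomodulin protein level measured by ELISA 24 h after dosing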
[3] = read-out: Tissue Factor, F3 (gene 2152); assay: BSK_CASM3C_TissueFactor: BioMAP Diversity Plus: CASM3C Assay for Tissue Factor Biomarker Activity (AID 2283052); details: primary human coronary artery smooth muscle cells; actives raise or lower the signal;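 further: cell surface tissue factor protein level read by ELISA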
[4] = read-out: Interferon-gamma inducible Protein 10 (IP10), CXCL10 (gene 3627); assay: BSK_hDFCGF_IP10: BioMAP Diversity Plus: hDFCGF Assay for Interferon-gamma inducible Protein 10 (IP10) Biomarker Activity (AID 2283053); details: primary human foreskin fibroblasts; actives raise or lower the signal
How it was run: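 Primary human foreskin fibroblasts exposed to chemicals for 24 h. IP-10 measured by ELISA; changes fitted bidirectionally against DMSO baseline.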

[5] = read-out: Urokinase-type plasminogen activator receptor (uPAR), PLAUR (gene 5329); assay: BSK_CASM3C_uPAR: BioMAP Diversity Plus: CASM3C Assay for Urokinase-type plasminogen activator receptor (uPAR) Biomarker Activity (AID 2283054); details: primary human coronary artery smooth muscle cells; actives raise or lower the signal;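 further: cell-surface uPAR protein level quantified by ELISA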
[6] = read-out: Vascular cell adhesion molecule 1 (VCAM1), VCAM1 (gene 7412); assay: BSK_CASM3C_VCAM1: BioMAP Diversity Plus: CASM3C Assay for Vascular cell adhesion molecule 1 (VCAM1) Biomarker Activity (AID 2283055); details: primary human coronary artery smooth muscle cells; actives raise or lower the signal;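 further: VCAM-1 protein level quantified by ELISA on the cells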
[7] = read-out: Epidermal growth factor receptor (EGFR), EGFR (gene 1956); assay: BSK_hDFCGF_EGFR: BioMAP Diversity Plus: hDFCGF Assay for Epidermal growth factor receptor (EGFR) Biomarker Activity (AID 2283057); details: primary human foreskin fibroblasts; actives raise or lower the signal
How it was run: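 Primary human foreskin fibroblasts (hDFCGF system), sampled 24 h after dosing; EGFR quantified by ELISA. Bidirectional fit relative to DMSO baseline; SRB total-protein staining in parallel cultures for cytotoxicity.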

[8] = read-out: Interleukin-8 (IL8), CXCL8 (gene 3576); assay: BSK_hDFCGF_IL8: BioMAP Diversity Plus: hDFCGF Assay for Interleukin-8 (IL8) Biomarker Activity (AID 2283058); details: primary human foreskin fibroblasts; actives raise or lower the signal
How it was run: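 IL-8 levels from compound-treated primary human fibroblasts were read by ELISA at 24 h, with DMSO serving as baseline for bidirectional fitting.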

[9] = BSK_hDFCGF_Proliferation: Cell Proliferation Assessment in the BioMAP Diversity Plus: hDFCGF Assay (AID 2283059); details: primary human foreskin fibroblasts;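 further: curves fitted for both rise and fall of signal versus DMSO baseline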
How it was run: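 Sub-confluent human foreskin fibroblast cultures receive test chemical […]. Relative cell number is quantified by sulforhodamine B staining (0.1%, after 10% TCA fixation) at 560 nm, with bidirectional fitting referenced to DMSO.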

[10] = read-out: Macrophage colony-stimulating factor (MCSF), CSF1 (gene 1435); assay: BSK_hDFCGF_MCSF: BioMAP Diversity Plus: hDFCGF Assay for Macrophage colony-stimulating factor (MCSF) Biomarker Activity (AID 2283060); details: primary human foreskin fibroblasts; actives raise or lower the signal
How it was run: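 M-CSF levels, determined by ELISA, are taken at 24 h after dosing human skin fibroblasts. Responses in either direction are fitted with DMSO serving as the baseline.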

[11] = BSK_hDFCGF_SRB: Viability Assessment in the BioMAP Diversity Plus: hDFCGF Assay (AID 2283061); details: primary human foreskin fibroblasts;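 further: cells exposed to compound for 24 h before the read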
How it was run: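 Cells were dosed with test chemical, cultured 24 h, fixed with 10% TCA, then stained with 0.1% SRB and read at 560 nm. The fibroblasts were human foreskin primary cells, and DMSO served as baseline.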

[12] = read-out: TIMP metallopeptidase inhibitor 1 (TIMP1), TIMP1 (gene 7076); assay: BSK_hDFCGF_TIMP1: BioMAP Diversity Plus: hDFCGF Assay for TIMP metallopeptidase inhibitor 1 (TIMP1) Biomarker Activity (AID 2283062); details: primary human foreskin fibroblasts; actives raise or lower the signal
How it was run: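 Fibroblasts from human foreskin are treated with test chemical and harvested at 24 h. TIMP-1 is quantified by ELISA, and gain or loss of signal is scored against DMSO.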

[13] = read-out: Monokine induced gamma interferon (MIG), CXCL9 (gene 4283); assay: BSK_hDFCGF_MIG: BioMAP Diversity Plus: hDFCGF Assay for Monokine induced gamma interferon (MIG) Biomarker Activity (AID 2283063); details: primary human foreskin fibroblasts; actives raise or lower the signal
How it was run: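 MIG signal, determined by ELISA, reflects 24 h chemical exposure of human skin primary fibroblasts. DMSO serves as negative control and baseline.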

[14] = read-out: Matrix Metallopeptidase 1 (MMP1), MMP1 (gene 4312); assay: BSK_hDFCGF_MMP1: BioMAP Diversity Plus: hDFCGF Assay for Matrix Metallopeptidase 1 (MMP1) Biomarker Activity (AID 2283064); details: primary human foreskin fibroblasts; actives raise or lower the signal
How it was run: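 Primary human foreskin fibroblasts in the hDFCGF system were dosed with test chemical, and MMP1 was measured by ELISA 24 h later. Values come from bidirectional curve fitting against the DMSO baseline.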

[15] = read-out: Vascular cell adhesion molecule 1 (VCAM1), VCAM1 (gene 7412); assay: BSK_hDFCGF_VCAM1: BioMAP Diversity Plus: hDFCGF Assay for Vascular cell adhesion molecule 1 (VCAM1) Biomarker Activity (AID 2283065); details: primary human foreskin fibroblasts; actives raise or lower the signal;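 on AC50: VCAM-1 protein level quantified by ELISA after 24 h chemical exposure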
How it was run: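 Cells are dosed, cultured for 24 h, then VCAM-1 is quantified by ELISA; signal increases and decreases are both fitted relative to DMSO.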

[16] = read-out: Plasminogen activator inhibitor-1 (PAI1), SERPINE1 (gene 5054); assay: BSK_hDFCGF_PAI1: BioMAP Diversity Plus: hDFCGF Assay for Plasminogen activator inhibitor-1 (PAI1) Biomarker Activity (AID 2283066); details: primary human foreskin fibroblasts; actives raise or lower the signal
How it was run: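 Human foreskin fibroblast primary cells, 24 h chemical exposure; PAI-1 measured by ELISA. Bidirectional fitting relative to DMSO; parallel cultures stained with SRB for total protein to flag overt cytotoxicity.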

[17] = read-out: Intercellular Adhesion Molecule 1 (ICAM1), ICAM1 (gene 3383); assay: BSK_KF3CT_ICAM1: BioMAP Diversity Plus: KF3CT Assay for Intercellular Adhesion Molecule 1 (ICAM1) Biomarker Activity (AID 2283067); details: primary human keratinocytes with fibroblasts; actives raise or lower the signal
How it was run: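 Dose the keratinocyte/fibroblast co-culture, wait 24 h, measure ICAM-1 by ELISA, then fit increases or decreases against DMSO. Cytotoxicity is checked in parallel cultures by SRB total-protein staining.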

[18] = read-out: Interferon-gamma inducible Protein 10 (IP10), CXCL10 (gene 3627); assay: BSK_KF3CT_IP10: BioMAP Diversity Plus: KF3CT Assay for Interferon-gamma inducible Protein 10 (IP10) Biomarker Activity (AID 2283068); details: primary human keratinocytes with fibroblasts; actives raise or lower the signal
How it was run: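 ELISA read-out of IP-10 after 24 h chemical dosing of human skin primary co-culture (keratinocytes, foreskin fibroblasts). Gain or loss of signal relative to DMSO, bidirectional curve fit.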

[19] = BSK_KF3CT_SRB: Viability Assessment in the BioMAP Diversity Plus: KF3CT Assay (AID 2283069); details: primary human keratinocytes with fibroblasts;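 further: total protein by sulforhodamine B staining as a cytotoxicity measure; fitted for both signal gain and loss against DMSO baseline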
How it was run: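 Human primary keratinocyte plus foreskin fibroblast co-culture exposed to chemicals for 24 h. Total protein measured by 0.1% sulforhodamine B staining after 10% TCA fixation, read at 560 nm; bidirectional fitting versus DMSO baseline.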

[20] = read-out: Collagen III, COL3A1 (gene 1281); assay: BSK_hDFCGF_CollagenIII: BioMAP Diversity Plus: hDFCGF Assay for Collagen III Biomarker Activity (AID 2283056); details: primary human foreskin fibroblasts; actives raise or lower the signal
How it was run: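 Cells: human foreskin fibroblasts, primary. Dosing followed by 24 h incubation, then ELISA for collagen III. Both increases and decreases scored relative to DMSO.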

Measured: AC50

CC(C)C(=O)OCCc1ccccc1
inactive: [1] | [2] | [3] | [4] | [5] | [6] | [7] | [8] | [9] | [10] | [11] | [12] | [13] | [14] | [15] | [16] | [17] | [18] | [19]

C=CC(=O)OCCCCCCCC(C)C
inactive: [1] | [2] | [3] | [4] | [5] | [7] | [8] | [14] | [17] | [18] | [19]
active: [6] 20 µM | [9] 9.62 µM | [10] 20 µM | [11] 25.6 µM | [13] 20 µM | [15] 12.3 µM | [16] 5.93 µM

Oc1ccccc1Cc1ccccc1O
inactive: [1] | [2] | [3] | [4] | [5] | [6] | [20] | [7] | [10] | [12] | [13] | [14] | [15] | [16] | [17] | [18] | [19]
active: [6] 0.239 µM | [9] 28.1 µM and 27 µM | [11] 1.22 µM and 191 nM

C=CC(=O)OCCCCCCOC(=O)C=C
active: [1] 20 µM | [3] 1.43 µM | [4] 2.12 µM | [5] 29.4 µM | [6] 10.8 µM | [20] 7.72 µM | [9] 1.72 µM | [10] 5.72 µM | [11] 5.41 µM | [13] 3.3 µM | [14] 12.8 µM | [15] 0.881 µM | [16] 11.5 µM | [17] 20 µM | [18] 26.6 µM | [19] 20 µM
inactive: [2] | [7]

CCN1CN(CC)CN(CC)C1
inactive: [1] | [2] | [3] | [4] | [5] | [6] | [7] | [9] | [10] | [11] | [12] | [13] | [14] | [15] | [16] | [17] | [18] | [19]

Nc1ccc(C(=O)O)cc1
inactive: [1] | [2] | [3] | [4] | [5] | [6] | [7] | [9] | [10] | [11] | [12] | [13] | [14] | [15] | [16] | [17] | [18] | [19]

CCCC(C)C(=O)OCC (configuration not stated)
inactive: [1] | [2] | [3] | [4] | [5] | [6] | [7] | [8] | [9] | [10] | [11] | [13] | [14] | [15] | [16] | [17] | [18] | [19]

CCCCC1C(=O)N(c2ccccc2)N(c2ccccc2)C1=O
inactive: [1] | [2] | [3] | [4] | [5] | [6] | [7] | [8] | [9] | [10] | [11] | [13] | [14] | [15] | [16] | [17] | [18] | [19]

CC=C(C)C=CC=C(C)C
inactive: [1] | [2] | [4] | [5] | [7] | [11] | [12] | [13] | [14] | [17] | [18] | [19]
active: [3] 3.97 µM | [6] 16.8 µM | [9] 15.7 µM | [10] 3.97 µM | [15] 6.06 µM | [16] 0.016 µM

O=C(Cl)c1c(Cl)c(Cl)c(C(=O)Cl)c(Cl)c1Cl
inactive: [1] | [2] | [3] | [4] | [5] | [6] | [7] | [9] | [10] | [11] | [13] | [14] | [15] | [17] | [18] | [19]
active: [16] 0.016 µM

CCOC(=O)C1=NOC(c2ccccc2)(c2ccccc2)C1
active: [6] 20 µM
inactive: [1] | [2] | [3] | [4] | [5] | [7] | [9] | [10] | [11] | [13] | [14] | [15] | [16] | [17] | [18] | [19]

CC/C=C\CCOC(=O)c1ccccc1O
inactive: [2] | [7]
active: [1] 34.5 µM | [3] 20 µM | [4] 13.7 µM | [5] 36.3 µM | [6] 32.1 µM | [9] 10 µM | [10] 13.1 µM | [11] 13.7 µM | [13] 20 µM | [14] 13.3 µM | [15] 14.9 µM | [16] 11.6 µM | [17] 20 µM | [18] 31 µM | [19] 28.8 µM

C=CCCCCCCCCC=O
inactive: [1] | [2] | [3] | [4] | [5] | [6] | [7] | [8] | [9] | [10] | [11] | [13] | [14] | [15] | [16] | [17] | [18] | [19]

CCOC(=O)C1=NN(c2ccc(Cl)cc2Cl)C(C)(C(=O)OCC)C1 (configuration not stated)
inactive: [1] | [2] | [3] | [4] | [5] | [6] | [7] | [8] | [9] | [10] | [11] | [13] | [14] | [15] | [16] | [17] | [18] | [19]
